These results are taken from PubChem BioAssay (NCI).

The structures appear in SMILES notation. About 83,000 compounds went through this panel and 20% of them were active in at least one assay; those are over-represented in the sample as a whole.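 Each cell line was grown in a 96-well plate and treated with one concentration of compound for 48 hours. Values below 10 were considered active.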 A number with no mark means an inactive call. Calls of active or inactive are those of the source.

Common to all, as to assay: NCI-60 one-dose screen, 48 h (100 = growth as untreated, 0 = no growth, -100 = all killed)
One experiment concerns SK-MEL-2 melanoma. The settings on record: 10 µM.
Another experiment relates to SN12C renal. The settings on record: 10 µM.
A further experiment has as its system UO-31 renal. The settings on record: 10 µM.
The next experiment relates to ACHN renal. The following applies: 10 µM.
The next experiment deals with CAKI-1 renal. The settings on record: 10 µM.
In another experiment the test system is A498 renal. The settings on record: 10 µM.
In the next experiment the test system is CCRF-CEM leukemia. The settings on record: 10 µM.
A further experiment relates to MOLT-4 leukemia. The following applies: 10 µM.
A further experiment deals with EKVX NSCLC. The following applies: 10 µM.
The test system of a further experiment is TK-10 renal. The following applies: 10 µM unless noted.

Consider `CC(C)(C)c1cc(O)c(C(C)(C)C)cc1O`, for which the growth in the experiment with SK-MEL-2 melanoma was 86.6%; in the experiment on SN12C renal, 87.4%; in the experiment with UO-31 renal, 90.3%; with ACHN renal, 92.4%; in the experiment with CAKI-1 renal, 84.4%; in the experiment with A498 renal, 58.5%. Moreover, the growth was 80.4% with CCRF-CEM leukemia and 73.2% in the experiment on MOLT-4 leukemia.
Regarding `CCCNc1ccc(C2=NCCCN2)cc1`, the growth in the experiment with SK-MEL-2 melanoma is 102%; in the experiment with SN12C renal it was 109%; in the experiment on UO-31 renal it was 81.7%; in the experiment on ACHN renal, 102%; in the experiment with CAKI-1 renal, 101%; in the experiment with A498 renal it was 71.7%. Besides, the growth in the experiment with CCRF-CEM leukemia is 99.1%; in the experiment on MOLT-4 leukemia it was 93.7%.
Consider `O=C1C=CC(=O)N1c1ccc(I)cc1Cl`, for which the growth in the experiment on SK-MEL-2 melanoma was 114%; in the experiment on SN12C renal, 101%; in the experiment on UO-31 renal it was 94%; in the experiment with ACHN renal, 104%; with A498 renal, 99.1%; in the experiment on CCRF-CEM leukemia it was 85.9%. In addition, in the experiment on MOLT-4 leukemia, the growth was 128%.
For the compound `COc1ccc(C(=O)C(Br)C(Br)C(=O)O)cc1` (stereo unspecified), the growth in the experiment with SK-MEL-2 melanoma is 94%; with SN12C renal it was 98.6%; in the experiment on UO-31 renal it was 102%; with ACHN renal it was 101%; in the experiment with CAKI-1 renal, 112%; in the experiment with A498 renal it was 101%. Further, in the experiment with MOLT-4 leukemia, the growth is 105%.
Turning to `O=C(O)c1cccc([N+](=O)[O-])c1O`, the growth in the experiment on SK-MEL-2 melanoma is 118%; in the experiment with SN12C renal it was 102%; with UO-31 renal, 86.1%; in the experiment on ACHN renal, 104%; in the experiment on CAKI-1 renal, 99%; with A498 renal, 109%. Besides, the growth with CCRF-CEM leukemia was 100%; in the experiment on MOLT-4 leukemia, 99.5%.
As to `N=c1c(C(=O)OCc2ccccc2)ncc(CCl)n1O`, the growth with EKVX NSCLC is 101%; in the experiment on SN12C renal, 88.6%; in the experiment on UO-31 renal it was 83.5%; in the experiment on TK-10 renal it was 106%; in the experiment on ACHN renal, 94.6%; with CAKI-1 renal, 92.2%. The growth with A498 renal is 103%; in the experiment on CCRF-CEM leukemia it was 94%; in the experiment with MOLT-4 leukemia it was 97.8%.
Consider `O=c1c2ccccc2c(Br)c(Br)c2ccccc12`, for which the growth is 105% in the experiment with EKVX NSCLC; 96.8% in the experiment on SN12C renal; -35.2% (active) in the experiment on UO-31 renal; 23.6% with TK-10 renal; 53.7% in the experiment on ACHN renal; 56.5% in the experiment with CAKI-1 renal. For the same compound, the values for the growth with A498 renal, with CCRF-CEM leukemia and in the experiment with MOLT-4 leukemia were 113%, 30.7% and 53.6%, respectively.
Turning to `C=CC(=O)OCCCCCCCC`, the growth in the experiment on EKVX NSCLC is 111%; in the experiment on SN12C renal, 103%; with UO-31 renal, 88.4%; with TK-10 renal it was 140%; in the experiment with ACHN renal, 101%; in the experiment with CAKI-1 renal it was 97.6%. The growth is 89.8% with A498 renal, 83% with CCRF-CEM leukemia and 89.9% in the experiment with MOLT-4 leukemia.
As for `O=C(O)CSCSCC(=O)O`, the growth in the experiment on SK-MEL-2 melanoma was 94.8%; in the experiment with SN12C renal, 104%; with UO-31 renal, 92.3%; in the experiment with TK-10 renal it was 93.6%; in the experiment on ACHN renal, 101%; with CAKI-1 renal, 96.9%. Also, the figures for the growth with A498 renal and in the experiment with MOLT-4 leukemia were 80.4% and 101%, respectively.
With `O=S(=O)(O)CC(O)CN1CCN(CCO)CC1` (stereo unspecified), the growth in the experiment on EKVX NSCLC is 119%; in the experiment on SN12C renal it was 110%; with UO-31 renal, 91.6%; with TK-10 renal it was 116%; in the experiment with ACHN renal it was 111%; in the experiment on CAKI-1 renal, 106%. In addition, the growth was 106% in the experiment on A498 renal, 103% with CCRF-CEM leukemia and 90.3% with MOLT-4 leukemia.
Take `CNS(=O)(=O)c1ccc(Cl)c(Cl)c1`: the growth with EKVX NSCLC was 99%; in the experiment on SN12C renal it was 92.7%; with UO-31 renal, 109%; with TK-10 renal, 89.4%; with ACHN renal, 99.5%; with A498 renal it was 104%. Also, the growth in the experiment on CCRF-CEM leukemia is 104%; with MOLT-4 leukemia it was 84.9%.
With `N#Cc1c(N)sc(=S)c2c1CCCC2`, the growth in the experiment with EKVX NSCLC is 107%; in the experiment with SN12C renal it was 105%; with UO-31 renal it was 91.6%; in the experiment on TK-10 renal, 116%; in the experiment with ACHN renal, 103%; in the experiment with CAKI-1 renal, 98.5%. Also, the figures for the growth in the experiment with A498 renal, in the experiment with CCRF-CEM leukemia and in the experiment on MOLT-4 leukemia were 113%, 101% and 95.4%, respectively.
As to `C/C(=C\c1cc(Cl)ccc1OCC(=O)O)[N+](=O)[O-]`, the growth in the experiment on EKVX NSCLC was 98.2%; in the experiment on SN12C renal it was 122%; with UO-31 renal, 90.5%; in the experiment on TK-10 renal, 116%; in the experiment on ACHN renal, 106%; in the experiment on CAKI-1 renal it was 93.2%. The growth in the experiment with A498 renal was 144%; in the experiment with CCRF-CEM leukemia it was 80.1%; in the experiment with MOLT-4 leukemia, 96.9%.
Turning to `O=C(O)CCCc1ccccc1`, the growth is 116% in the experiment with EKVX NSCLC; 101% in the experiment on SN12C renal; 94.9% with UO-31 renal; 98.9% with TK-10 renal; 108% in the experiment with ACHN renal; 108% in the experiment with CAKI-1 renal. Further, the growth in the experiment with A498 renal is 121%; in the experiment on CCRF-CEM leukemia, 102%; with MOLT-4 leukemia, 98.4%.
As to `O=C(NCO)c1ccccc1`, the growth in the experiment with EKVX NSCLC is 108%; in the experiment with SN12C renal, 105%; with UO-31 renal, 78.9%; with TK-10 renal, 144%; in the experiment on ACHN renal, 97.4%; in the experiment with CAKI-1 renal it was 98.5%. The growth with A498 renal was 106%; with MOLT-4 leukemia, 95.4%.
For the compound `C=CCNc1nnc(C)s1`, the growth in the experiment on EKVX NSCLC was 109%; in the experiment on SN12C renal, 95.6%; in the experiment with UO-31 renal it was 81.1%; in the experiment on TK-10 renal, 123%; in the experiment on ACHN renal, 96.7%; in the experiment with CAKI-1 renal, 119%. Also, the growth in the experiment on A498 renal is 123%; in the experiment on CCRF-CEM leukemia, 105%; in the experiment with MOLT-4 leukemia, 168%.
In the case of `O=C(O)c1ccc(S(=O)(=O)O)cc1`, the growth in the experiment on EKVX NSCLC is 104%; in the experiment with SN12C renal it was 95.2%; in the experiment with UO-31 renal, 64.4%; in the experiment on TK-10 renal, 116%; in the experiment with ACHN renal, 99.5%; in the experiment on CAKI-1 renal, 79%. For the same compound, the growth with A498 renal was 122%; with CCRF-CEM leukemia, 106%; with MOLT-4 leukemia it was 118%.
`c1ccc(Cc2ccccc2)cc1`: the growth is 102% with EKVX NSCLC; 95.1% in the experiment on SN12C renal; 99% with TK-10 renal; 107% with ACHN renal; 85.7% in the experiment on CAKI-1 renal; 102% in the experiment with A498 renal. The growth in the experiment with CCRF-CEM leukemia is 104%; with MOLT-4 leukemia it was -26.2% (active).
